Rows were chosen to be rich in hits. Some 6.3% of all compounds tested hit in one or more screens of this group.
MPTP block – mitochondrial permeability transition pore inhibitors, primary screen, biochemical, isolated mouse mitochondria, absorbance; Ca2+ swelling absorbance, 30 min; inhibition, % at 10 µM; 360,000 tested, 1.4% active; AID 602449, 2012;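 active = inhibition of 50% or more, scaled per plate between neutral and stimulator controls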;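 also: 0% = DMSO wells given calcium and 100% = 1 mM EGTA wells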
Mdm2 MdmX PPI – inhibitors of human Mdm2-MdmX association, primary screen, cell-based, luminescence, split luciferase, SaOS-2, uHTS; SaOS-2 split-luciferase Mdm2/MdmX complementation; inhibition, % at 8 µM; 330,000 tested, 3% active; AID 485346, 2010;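 active = inhibition of at least 50% at 8 µM in the primary screen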
tim23-1 inh – growth inhibitors of tim23-1 mutant yeast, primary screen, luminescence, uHTS; S. cerevisiae tim23-1 growth, BacTiter-Glo luminescence, 24 h; inhibition, % at 20 µM; 330,000 tested, 1.3% active;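 active = growth inhibition of the mutant yeast at or above 50%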;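 also: temperature-sensitive mutant grown at 25 °C; plate controls were DMSO-treated mutant yeast for no effect and medium wells lacking yeast for full effect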
TIM10 inh – growth inhibitors of isogenic TIM10 control yeast, primary screen, counter-screen for tim10-1 yeast inhibitor project, luminescence, uHTS. inhibition, % at 10 µM. S. cerevisiae TIM10 strain growth, BacTiter-Glo luminescence, 24 h. 330,000 tested, 1.4% active;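 active = inhibition of 40% or more at the single tested concentration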;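 also: wild-type TIM10 isogenic control strain grown at permissive 25 °C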
tim10-1 inh – growth inhibitors of tim10-1 mutant yeast, primary screen, luminescence, uHTS. inhibition, % at 20 µM. S. cerevisiae tim10-1 ts strain growth, BacTiter-Glo, 24 h. 330,000 tested, 2.2% active;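 active = inhibition of at least 40%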;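 also: mutant grown at 25 °C; 0% = DMSO wells with yeast and 100% = wells holding no yeast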
Mdm2 MdmX conf – Mdm2-MdmX complex disruptors, retested hits, confirmation, luminescence, single concentration; shares compounds with Mdm2 MdmX PPI; Mdm2-MdmX binding, luminescent assay; inhibition, % at 8 µM; 10,000 tested, 55% active; AID 489028, 2010; in the data active = inhibition above about 40%
Full FLuc ctr – full-length luciferase signal inhibition, confirmation, counter-screen for Mdm2/MdmX interaction inhibitor project, cell-based, single concentration, SaOS-2 | shares compounds with Mdm2 MdmX PPI | SaOS-2 full-length luciferase counterscreen, luminescence | inhibition, % at 8 µM | 6,200 tested, 77% active | AID 504607, 2011;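 active = mean inhibition at 8 µM reaching about 37%, which flags the compound as non-specific, limit read from the data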;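 also: p53-null SaOS-2 cells with luciferase driven by a doxycycline-inducible promoter; compound on cells about two nights before reading with doxycycline added after day one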
Rh123 counter – fluorescence retest of MPTP screen hits in isolated mitochondria, single concentration; shares compounds with MPTP block; 5,000 tested, 78% active; AID 624504, 2012; membrane potential, Rhodamine 123 fluorescence; inhibition, % at 10 µM; in the data active = inhibition above about 22%;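 also: 0% = DMSO vehicle and 100% = positive control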
MPTP swell DR – mitochondrial permeability transition pore inhibitors, dose response, biochemical, absorbance, uHTS hits; shares compounds with MPTP block; isolated mitochondria swelling; IC50, µM; 780 tested, 58% active; in the data active = IC50 below about 20 µM
MPTP cs DR – fluorescent counter-screen in isolated mitochondria, dose response, counter-screen for MPTP inhibitor project, biochemical, fluorescence, uHTS hits. shares compounds with MPTP block. isolated mitochondria counterscreen, fluorescence read-out. IC50, µM. 780 tested, 49% active. AID 651564, 2012; in the data active = IC50 below about 80 µM
An asterisk follows results filed as active; i = inactive; · = no result shown; ! = not active in a repeat.

SMILES	MPTP block	Mdm2 MdmX PPI	tim23-1 inh	TIM10 inh	tim10-1 inh	Mdm2 MdmX conf	Rh123 counter	others
O=C1C(=O)c2ccccc2C(O)=C1C1CCC(c2ccc(Cl)cc2)CC1 (configuration not stated)	102*	90*	18	33	25	27	93*
Cc1cccc(C)c1NC(=O)CN(Cc1ccccc1)Cc1ccccc1	-2	·	·	·	·	·	·
COc1cc(CNC2CCCC2)cc(Cl)c1OCc1ccccc1Cl	82*	52*	-40	-51	-25	35	-11
CN(C)CCCN(C(=O)c1ccc2c(c1)CCCC2)c1nc2ccc(Cl)cc2s1	90*	54*	47	29	2	19	-8
CCc1nc2ccc(C(=O)NCCCn3ccnc3)cn2c1N(C)Cc1ccc(N(C)C)cc1	-2	·	·	·	·	·	·
Cc1ccc(-c2nc3cccnc3s2)cc1NS(=O)(=O)c1ccc2c(c1)OCCO2	0	39	35	16	27	·	·
CCc1nc2c(OCc3cc(Cl)cc(Cl)c3)cccn2c1N(C=O)Cc1ccc(OC)cc1	0	·	·	·	·	·	·
Cc1ccc(SCC(=O)NCCC2=CCCCC2)cc1	5	-12	1	17	20	·	·
CN1CCN(C(=O)c2c(O)c3cccc4c3n(c2=O)CCC4)CC1	1	8	8	5	4	·	·
O=C(NCc1cccs1)c1ccc2sc(C3=C[C@@H](O)[C@@H](O)[C@@H](CO)O3)nc2c1	1	·	·	·	·	·	·
COC(=O)c1cc(OC)c(OC)cc1NC(=S)Nc1cc(Cl)ccc1OC	24	15	15	9	25	·	·
O=C(NNC(=O)c1ccccn1)c1cccc([N+](=O)[O-])c1	-1	-1	10	14	19	·	·
CCOC(=O)C1=C(COCCN)NC(C)=C(C(=O)OC)C1c1ccccc1Cl (configuration not stated)	99*	62*!	15	15	22	21	-21	MPTP swell DR=4*;MPTP cs DR=72*!
C=CCc1cccc(/C=N/NC(=O)C(C)Nc2ccc(C)cc2)c1O (configuration not stated)	80*	70*	12	37	21	67*	62*	Full FLuc ctr=42*
O=c1[nH]c(=O)n(-c2ccc(F)cc2)c2c1C(C(F)(F)F)(C(F)(F)F)N=C(c1ccc(F)cc1)N2	100*	53*	9	-8	11	38	85*	Full FLuc ctr=68*
Cc1nc2ccccc2nc1N1CCC(C)CC1	3	-24	13	-1	29	·	·
Cc1ccc2nc(/C(C#N)=C\c3cc(O)ccc3[N+](=O)[O-])[nH]c2c1	-2	12	8	-1	-7	·	·
CN(C)c1ccc(-n2cc3c(=O)n(C)c(=O)n(C)c3c2)cc1	-2	6	21	8	25	·	·
CC(C)CC(=NNC(=O)c1ccncc1)c1cc(Cl)ccc1O	8	·	·	·	·	·	·
Cc1cc(OCC(=O)Nc2ccncc2)c(C)cc1Br	98*	-1	-139	24	-4	·	84*
CCc1ccc(OCC(=O)NC(NC(=S)Nc2ccc(Cl)cc2)C(Cl)(Cl)Cl)cc1 (configuration not stated)	98*	84*	-23	-9	-1	92*	81*	Full FLuc ctr=22
N=c1c2c(-c3ccccc3)c(-c3ccccc3)n(Cc3ccco3)c2ncn1CCCN1CCOCC1	71*	100*	8	-13	12	88*	-4	Full FLuc ctr=56*
NCCc1c(-c2ccccc2)n(-c2ccccc2)c2ccccc12	79*	61*	-3	22	16	53*	-14	Full FLuc ctr=71*
CN1C[C@@H]2[C@@H]3C(=O)N(C)C(=O)[C@@H]3[C@](C)(C1=O)N2C(=O)c1ccc(Cl)cc1	-2	·	·	·	·	·	·
COC(=O)c1c(NC(=O)c2ccc(OC(C)C)cc2)sc2c1CC(C)(C)NC2(C)C	87*	94*	44	39	15	77*	2	Full FLuc ctr=24;MPTP swell DR=>100;MPTP cs DR=56*
SMILES	MPTP block	Mdm2 MdmX PPI	tim23-1 inh	TIM10 inh	tim10-1 inh	Mdm2 MdmX conf	Rh123 counter	others
O=C(Nc1ccc(Cl)cc1)Nc1nnc(CSCc2ccccc2)s1	97*	58*	8	-18	19	23	60*
O=[N+]([O-])c1cccc(NC(=S)Nc2nc(-c3ccccc3Cl)cs2)c1	87*	96*	16	22	26	85*	76*	Full FLuc ctr=63*
NCC12CC3CC(C1)CC(c1ccc(Cl)cc1)(C3)C2	75*	96*	26	19	14	28	-13	MPTP swell DR=3.7*;MPTP cs DR=42*
O=C(Nc1ccc(F)cc1)Nc1nnc(COc2ccccc2F)s1	83*	91*	20	12	23	82*	83*	Full FLuc ctr=44*
Fc1ccc(-c2nc3ccc(Br)cn3c2Cc2ccsc2)cc1	-2	·	·	·	·	·	·
CCCCN(CCCC)Cc1cc(=O)oc2ccc3ccccc3c12	2	·	·	·	·	·	·
O=C(Nc1ccc(F)cc1)Nc1nnc(-c2ccncc2)s1	91*	69*	10	7	8	32	89*
O=C(CCS(=O)(=O)c1ccc(Cl)cc1)Nc1nc(-c2cccnc2)cs1	-3	70*	0	7	17	32	·	Full FLuc ctr=72*
O=C(CSc1nnc(CNC(=O)c2c(F)cccc2F)o1)NCc1ccc2c(c1)OCO2	0	·	·	·	·	·	·
CC1CCN(CCCNC(=O)c2ccc3c(=O)n(Cc4ccc(Cl)cc4)c(=S)[nH]c3c2)CC1	95*	88*	17	5	17	38	-22	Full FLuc ctr=76*
CCN(CC)c1ccc(/C=N/N=C(c2ccccc2)c2ccccc2)c(O)c1	5	7	8	10	6	·	·
CC(C)(C)c1ccc(C2=CC(c3ccccc3F)n3ncnc3N2)cc1 (configuration not stated)	1	-12	23	19	14	·	·
O=C1C(=Cc2ccc(Cl)cc2)CCc2ccccc21	2	·	·	·	·	·	·

Bioassay records (PubChem BioAssay)
